# Cy5 interf NS3h: Cy5 fluorescence quenchers or enhancers, artefact control for HCV NS3 helicase inhibitor project, biochemical, ChemBridge library, Cy5 readout; Cy5-dT15 DNA with NS3h, fluorescence interference; actives lie on both sides; signal over control mean, under 1 quenches; fluorescence interference ratio at 100 µM; actives 6% (n = 16,000);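 active means compound fluorescence over control fluorescence at most 0.8, a quencher, or at least a set upper limit, an enhancer; inactive means ratio between 0.8 and the set upper limit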
# NS3h inh CB: HCV NS3 helicase inhibitors, primary screen, biochemical, fluorescence polarization, ChemBridge library. actives 1.6% (n = 16,000). inhibition, % at 100 µM. Hepatitis C virus NS3 helicase. NS3h Cy5-dT15 DNA binding. AID 687043, 2013;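 active means inhibition above the average over every tested compound plus 3 SD, cut at about 40% in these data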
# Active calls of the source: *. Shown are actives, neighbours in structure and some others; about 6.9% of the full set was active somewhere.
SMILES,Cy5 interf NS3h,NS3h inh CB
Cc1ccnc(Nc2nc(-c3ccc(Br)cc3)cs2)c1,1,12
Clc1ccc(-c2nc(-c3cccnc3)no2)c(Cl)c1,1.1,9
CS(=O)(=O)N1CCN(Cc2ccccc2Br)CC1,0.67*,-2
CC(C)COc1ccc2c(c1)c1c3c(nccn32)CCC1,0.76*,-3
CCOc1ccc(C(=O)Nc2ccc(-c3nc4ccc(C)cc4s3)cc2)cc1,1.1,2
O=C1C(Cl)=CC(=NS(=O)(=O)c2ccc(Cl)cc2)c2ccccc21,0.87,-4
COc1ccc(N2C(=O)NC(=O)/C(=C/c3cc(Br)c(OC)c(OC)c3)C2=O)cc1,1,7
O=C(c1cc([N+](=O)[O-])ccc1F)n1nnc2ccccc21,1,-26
COc1cc(/C=C2/SC(=S)N(C)C2=O)cc(Cl)c1OCc1ccccc1Cl,0.96,-7
O=C1C2=C(Nc3[nH]n(-c4ccccc4)c(=O)c3C2c2ccccc2)c2ccccc21 (stereo not given),0.76*,6
Cc1nc2c(C)c(-c3ccccc3)[nH]n2c(=O)c1C,1.1,20
O=C(Nc1ccc2nn(-c3ccccc3)nc2c1)c1ccc(Cl)c([N+](=O)[O-])c1,0.44*,-8
CCOC(=O)c1nc2nc(-c3cccs3)cc(C(F)(F)F)n2n1,0.75*,8
COc1ccc(C(=O)CSc2nnc(Sc3nc4ccccc4[nH]3)o2)cc1,0.54*,10
CC(C)(C)P(=O)(c1ccc(C(=O)O)cc1)C(C)(C)C,1.1,-6
COc1ccccc1C1Nc2cc3ccccc3cc2C2=C1C(=O)CC(C)(C)C2 (stereo not given),1,-1
COCCCn1c(O)c(C2=c3ccccc3=NC2=O)sc1=S,1,20
COc1ccccc1NS(=O)(=O)c1ccc(Cl)c([N+](=O)[O-])c1,0.97,19
CC(C)(C)c1ccc(C2C(=C(O)c3ccc(F)cc3)C(=O)C(=O)N2c2nncs2)cc1 (stereo not given),0.98,7
COc1cc(/C=C2/SC(=S)NC2=O)ccc1OC(=O)c1cccc(Br)c1,0.76*,16
O=C1CCCC2=C1C(c1ccc3c(c1)OCO3)Nc1ccc3ccccc3c12 (stereo not given),0.72*,21
COc1ccc(C(=O)NCCCNc2ccc([N+](=O)[O-])cc2Cl)cc1OC,0.98,16
O=P(O)(O)CP(=O)(c1ccccc1)c1ccccc1,0.76*,7
Cc1ccc(C)c(NC(=S)NC(=O)c2ccco2)c1,1,-3
COc1ccc(N(CC(N)=O)S(=O)(=O)c2ccccc2)cc1,1,-13
SMILES,Cy5 interf NS3h,NS3h inh CB
O=C1NC(=O)N(c2ccccc2)C(=O)/C1=C\c1ccccc1OCc1ccccc1F,1,22
O=c1oc(-c2ccccc2)nc2sc3c(c12)CCCC3,0.69*,15
Cc1cc(OCC(=O)Nc2ccccc2[N+](=O)[O-])cc(C)c1Cl,0.73*,17
CS(=O)(=O)N(CC(=O)O)c1ccc(Cl)cc1,1.1,4
O=C(Cc1ccccc1)NC(c1ccco1)c1c(O)ccc2ccccc12 (stereo not given),0.59*,5
Cc1cc(C)cc(NC(=O)C(=O)NCC(C)O)c1 (stereo not given),0.98,-3
CCn1nnnc1-c1ccc(OC)c(S(=O)(=O)NCCc2ccc(OC)c(OC)c2)c1,0.98,5
CCCCOP(=O)(CP(=O)(OCCCC)OCCCC)CP(=O)(OCCCC)OCCCC,0.88,-13
Cc1nn(-c2ccc(Cl)c(Cl)c2)c(C)c1-c1cccc([N+](=O)[O-])c1,0.69*,21
O=C(Nc1nnc(CSCc2ccccc2)s1)c1cccc2ccccc12,1.1,19
COc1ccc(CNC(=O)C(=O)NCc2ccccc2)cc1,0.73*,10
COc1ccc(/C=C2N=C(/C=C/c3ccccc3)OC/2=O)cc1,0.72*,15
Clc1ccc(-c2ccc(/C=N/n3cnnc3)o2)c(Cl)c1,0.71*,-9
COc1cc(/C=C2/C(C)=C(C#N)c3nc(N)c(C#N)c(C)c32)c([N+](=O)[O-])cc1OC,0.97,47*
C/C(=N/N=C1\NC(=O)C(CC(=O)Nc2ccc([N+](=O)[O-])cc2)S1)c1ccc(F)cc1 (stereo not given),1,26
O=C1NC(=S)NC(=O)C1=Cc1ccccc1OCc1ccccc1Cl,0.97,27
O=C(CC(c1ccccc1)c1ccccc1)Nc1ccc(Cl)cn1,0.66*,9
O=C1CSC(c2cccc(Cl)c2Cl)N1 (stereo not given),1.1,2
O=C(CCc1ccccc1)NC1CCCCC1Cc1ccco1 (stereo not given),1,0
O=C(Nc1ccccc1O)c1ccc2c(c1)C(=O)N(c1cccc(C(=O)c3ccccc3)c1)C2=O,1,0
CCN(Cc1ccccc1)C(=O)c1cc(C(=O)OC)cc([N+](=O)[O-])c1,0.66*,9
COC(=O)C1=C(C)NC2=C(C(=O)c3ccccc32)C1c1ccc(F)cc1 (stereo not given),0.89,10
O=C(c1nn2c(c1Cl)NC(c1cccs1)CC2C(F)(F)F)N(Cc1ccccc1)Cc1ccccc1 (stereo not given),0.94,12
O=P(O)(Oc1cccc(Cl)c1)Oc1cccc(Cl)c1,1,-1
COc1ccc(OC)c(CN2CCN(Cc3cccc(C)c3)CC2)c1,0.99,-16
SMILES,Cy5 interf NS3h,NS3h inh CB
Cc1ccc2oc(-c3ccc(NC(=O)/C=C/c4ccccc4)cc3O)nc2c1,1.2,12
N/C(=N/OC(=O)c1cccc(Br)c1)c1ccncc1,0.89,8
Cc1ccsc1C1Nc2ccc3ccccc3c2C2=C1C(=O)CC(C)(C)C2 (stereo not given),0.97,12
O=C1NN(c2ccccc2)C(=O)/C1=C/c1ccc(OCc2ccccc2F)cc1,1,14
CN1C(=O)C(=Cc2ccc(-c3ccccc3C(=O)O)o2)C(=O)N(C)C1=O,1.1,39
O=C1c2ccccc2C(=O)c2c(C#Cc3ccccc3)cccc21,1,14
CCOC(=O)c1c(C)oc2c(Br)cc(NS(=O)(=O)c3ccccc3)cc12,0.97,14
CC(=O)N(c1ccc(Cl)cc1)S(=O)(=O)c1ccc(Cl)cc1,1,9
CCOc1ccccc1NC(=O)CN(c1ccc(C)cc1)S(=O)(=O)c1ccc(OC)c(OC)c1,0.97,15
O=C1C=CC(=NS(=O)(=O)c2ccc(F)cc2)c2ccccc21,0.88,3
CCOc1ccc2ccc(OCC)c(/C=C3/NC(=S)NC3=O)c2c1,1.1,2
CC(=O)c1ccc(N2CCN(S(=O)(=O)c3ccccc3)CC2)c(F)c1,0.79*,9
COc1ccccc1-c1coc2cc(OC(C)=O)ccc2c1=O,1.1,6
COc1ccc(/C=C2/Sc3ccccc3C2=O)cc1,0.95,14
COc1ccc(-c2cc(=O)n3[nH]c(-c4ccccc4)c(C)c3n2)cc1,1.1,1
O=C1/C(=C\c2ccc3c(c2)OCO3)SC(=S)N1c1cccc(C(F)(F)F)c1,1.1,0
O=C1c2c(Cl)c(Cl)c(Cl)c(Cl)c2C(=O)N1c1ncccn1,0.65*,3
O=C1C(=C/C(Br)=C/c2ccccc2)SC(=S)N1Cc1ccccc1,1.1,8
Cn1c(O)c(N=NC(N)=O)c2ccccc21,0.95,6
Nc1nc2c(s1)-c1ccccc1CC2,1.2*,29

# Source: PubChem BioAssay
